Compounds with a hit are over-represented: about 4% of the library has one in this group of screens.
FBA Mtb inh: Mtb fructose-bisphosphate aldolase inhibition | P9WQA3 | purified M. tuberculosis FBA, fluorescence read-out | inhibition, % at 1 µM | 360,000 compounds, 2.3% hits | AID 588726;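 further: 0% = vehicle and 100% = reference inhibitor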
Rv3671c protease: Rv3671c (M. tuberculosis) protease inhibition | P9WHR9 | inhibition, % at 5.96 µM | 320,000 compounds, 0.048% hits; in the data active means inhibition above about 38%;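 further: extracellular domain of Rv3671c used as enzyme; 0% = enzyme with DMSO and 100% = no enzyme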
Mtb UGM inh: blocks M. tuberculosis UGM enzyme; purified UGM, fluorescence polarization probe displacement; P9WIQ1; 320,000 compounds, 0.06% hits; inhibition, % at 10 µM; in the data active means inhibition above about 10%, passing the limit was not always enough
Target sequence (P9WIQ1 whole entry, looked up): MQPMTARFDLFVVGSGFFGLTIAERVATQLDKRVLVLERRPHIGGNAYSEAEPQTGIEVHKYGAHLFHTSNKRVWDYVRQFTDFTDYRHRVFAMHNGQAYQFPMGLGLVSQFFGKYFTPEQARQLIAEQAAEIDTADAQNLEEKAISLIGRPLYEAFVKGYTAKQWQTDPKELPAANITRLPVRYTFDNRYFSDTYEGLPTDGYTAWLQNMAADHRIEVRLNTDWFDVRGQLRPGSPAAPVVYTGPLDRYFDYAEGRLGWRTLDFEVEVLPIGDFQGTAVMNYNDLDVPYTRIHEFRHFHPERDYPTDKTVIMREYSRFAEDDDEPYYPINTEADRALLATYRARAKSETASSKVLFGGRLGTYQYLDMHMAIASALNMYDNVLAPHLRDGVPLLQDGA
GDH-TPI counter-1: GDH-TPI coupled enzyme inhibition counter-screen | GDH-TPI coupled enzyme counterscreen, NADH absorbance | inhibition, % at 4.8 µM | 360,000 compounds, 1.2% hits | AID 588335; in the data active means inhibition above about 30%;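 further: 0% = DMSO wells and 100% = wells lacking the enzyme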
Mtb bLac sens: beta-lactam sensitization of Mtb H37Rv; M. tuberculosis H37Rv growth with meropenem, percent inhibition; inhibition, % at 25 µM; 330,000 compounds, 0.27% hits; AID 434955; call rule not given here;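 further: growth measured after seven days incubation then overnight dye step; 0% = bacteria only wells and 100% = bacteria with antibiotic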
RecA splice inh: blocks M. tuberculosis RecA intein splicing. 290,000 compounds, 0.75% hits. cell-free RecA intein splicing, fluorescence. inhibition, % (concentration not given with the values). P9WHJ3; in the data active means inhibition above about 30%;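 further: 0% = vehicle wells and 100% = reference inhibitor control wells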
Mtb FBA confirm: Mtb FBA inhibition, confirmed; shares compounds with FBA Mtb inh; purified M. tuberculosis FBA, fluorescence read-out; 5,600 compounds, 78% hits; inhibition, % at 1 µM;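 further: 0% = vehicle wells and 100% = reference inhibitor wells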
GDH-TPI counter-2: GDH-TPI inhibition counter-screen for FBA inhibitors | GDH-TPI coupled enzyme counterscreen, fluorescence | AID 652141 | shares compounds with FBA Mtb inh | inhibition, % at 1 µM | 5,600 compounds, 81% hits; in the data active means inhibition above about 10%
GDH-TPI DR: inhibits GDH-TPI coupling enzymes in dose response. shares compounds with FBA Mtb inh. GDH-TPI coupled enzyme assay, fluorescence, artifact counterscreen. IC50, µM. 170 compounds, 79% hits. AID 652145; call rule not given here
The depositor's hits bear a star; i = inactive; ? = inconclusive; · = no result given; + = active, no number. Unless noted, no stated cut-off is given here; in the data, active means inhibition above about 27%; inactive means the rest.

SMILES	FBA Mtb inh	Rv3671c protease	Mtb UGM inh	GDH-TPI counter-1	Mtb bLac sens	RecA splice inh	Mtb FBA confirm	GDH-TPI counter-2	others
CCCc1c(C(=O)N/N=C/c2c[nH]c3ccccc23)nnn1-c1nonc1N	-4	·	·	30	·	·	·	·
COc1ccc(-c2cc(=O)c3cc(F)ccc3[nH]2)cc1	31*	0	0	-2	-11	1	126*	98*
CCS(=O)(=O)Nc1ccccc1C(N)=O	44*	11	0	-3	3	1	14	0	GDH-TPI DR=4.3*
COC(=O)c1ccc2c(c1)c(C#Cc1ccccc1)c(-c1ccccc1)n2C	40*	·	·	-5	·	·	-5	0
CCn1c(=O)c2cc(C(=O)NCCOC)sc2c2ccccc21	51*	-5	1	21	-9	-1	57*	43*
Cc1ccc2nc(-c3ccc(NC(=O)CN(c4ccccc4C)S(C)(=O)=O)cc3)sc2c1	90*	-1	-1	12	-10	0	+	+
Cc1ccc2oc(-c3cccc(N)c3)nc2c1	78*	4	0	2	58	·	63*	58*
O=C(CN1CCCC1)Nc1ccc(-c2nc3cc(NC(=O)CN4CCCC4)ccc3o2)cc1	107*	-7	2	24	?	2	30*	24*
CCc1c(C)c2ccc(OCC(N)=O)cc2oc1=O	88*	-1	3	0	1	·	18	6
COCCNC(=O)C1(C)CCCN(C(=O)c2cccc(C#N)c2)C1 (configuration not stated)	-5	·	·	0	·	·	·	·
N#Cc1ccc(/C=C\c2nccc3c2[nH]c2ccccc23)cc1	54*	-40	1	8	22	-24	54*	45*
COCCSc1nc(N)c2c3c(sc2n1)CN(C)CC3	52*	0	3	19	-5	-4	70*	48*
CNC(=O)N(O)C1N(/N=C/c2cccnc2)C(=S)SC1(C)C (configuration not stated)	-1	7	-1	17	-7	-11	·	·
CCOC(=O)c1[nH]c2ccc(F)cc2c1NC(=O)c1cc(OC)c(OC)c(OC)c1	5	-4	4	-2	-10	-2	·	·
COCCCn1c2nc3ccccc3nc2c2c(=O)n(CC3CCCO3)cnc21 (configuration not stated)	79*	5	-2	21	-3	-7	0	-2
COCCCNC(=S)Nc1ccc2nc3n(c(=O)c2c1)CCCCC3	4	-5	0	21	0	·	·	·
Cc1cc(C)c2cc(C#N)c(N3CCCN(C(=S)NCCCN(C)C)CC3)nc2c1	7	-4	3	7	53	-23	·	·
Cc1cc(C)n2nc(NCc3cccc(Br)c3)nc2n1	58*	0	-2	1	-3	9	70*	52*
COc1ccccc1N1CCN(C(=O)c2cc3c(=O)n4cccc(C)c4nc3s2)CC1	41*	-8	0	15	2	·	+	180*
C/C(=N/NC(=O)CNC(=O)c1ccco1)c1ccc(Cl)cc1	-2	9	3	0	1	1	·	·
Cc1c(OCC(=O)NCCCN2CCOCC2)ccc2c1oc(=O)c1ccccc12	47*	0	1	7	2	0	98*	68*
CCOC(=O)CSc1nc(-c2ccncc2)ccc1C#N	14	1	-2	20	54	-1	·	·
COc1cccc(CN2CCN(Cc3cccc(Oc4ccccc4)c3)CC2)c1OC	37*	-2	2	6	-1	8	3	-5
COc1ccccc1C1(CCN=Cc2ccc(N(C)C)cc2)CCOC(C)(C)C1 (configuration not stated)	-2	-5	-3	24	-5	-1	·	·
COc1ccc(NC(=O)NCCc2cccc(Cl)c2)cc1OC	-1	3	2	-1	2	1	·	·
SMILES	FBA Mtb inh	Rv3671c protease	Mtb UGM inh	GDH-TPI counter-1	Mtb bLac sens	RecA splice inh	Mtb FBA confirm	GDH-TPI counter-2	others
COc1ccc(C(=O)N2CCCC(C(=O)N3CCCCCC3)C2)cc1 (configuration not stated)	0	-4	-2	-8	-2	2	·	·
CC(C)c1ccccc1NC(=O)Cn1c(/C=C/c2ccccc2)nc2ccccc21	·	-28	5	·	6	0	·	·
CCn1c(=N)c(S(=O)(=O)c2ccc(C)cc2)cc2c(=O)n3ccccc3nc21	·	4	-1	·	-12	-64	·	·
COc1ccc(-c2nc(CS(=O)CC(=O)NCCc3ccc(C)cc3)c(C)o2)cc1OC (configuration not stated)	2	0	1	-3	-1	-3	·	·
Cc1ccc(C)n1-c1ccc(C(=O)NN)s1	-2	0	0	21	62	4	·	·
COC(=O)C1=CN(Cc2ccc(F)cc2)C=C(C(=O)OC)C1c1cc(OC)c(OC)c(OC)c1	29*	1	1	2	2	-52	10	9	GDH-TPI DR=2.9*
CSc1nccc(Oc2ccccc2Cl)n1	110*	-8	5	-4	2	-2	13	8	GDH-TPI DR=>10
COC(=O)/C(=C\C=C\c1ccccc1)NC(=O)c1ccccc1	-2	3	3	23	-3	0	·	·
COc1ccc(-c2cn3cc(C)ccc3n2)cc1Br	30*	-4	0	11	7	-2	130*	109*
COc1cccc(CNC(=O)c2cccc(Br)c2)c1	0	1	-3	8	3	0	·	·
c1ccc2c(c1)Oc1cccc3cccc-2c13	28*	8	1	13	2	5	86*	81*
Cc1cc(OCC(=O)NNC(=O)c2cnccn2)cc(C)c1Cl	-1	·	·	4	·	-2	·	·
CCC(O)(CC)C(=O)NN(C(=O)CCl)c1ccccc1	1	-1	2	1	80	13	·	·
CCCCN1C(=S)SC(C)(C)C1/[N+]([O-])=C/c1ccc(S(=O)(=O)NC)cc1 (configuration not stated)	0	2	-1	9	-2	-4	·	·
Cc1c(CC(=O)O)c(=O)oc2cc3occ(-c4ccccc4)c3cc12	6	-7	-4	5	-10	-1	·	·
Cc1oc2cc(O)ccc2c(=O)c1Oc1ccccc1	101*	4	0	22	-4	-2	83*	59*

Compound activity deposited in PubChem BioAssay by several laboratories.
